Common to all, as to assay type: functional
The target of experiment [1] is Solute carrier family 2, facilitated glucose transporter member 1 (Homo sapiens) (UniProt P11166). Kind of experiment: ST_JUDE_LEISH: Cytotoxicity at 2uM final concentration against transgenic Leishmania Mexicana promastigotes LmGLUT1 that are glucose transport deficient and complemented with the human glucose transporter GLUT1. Activity is measured by DNA content using SYBR green in vitro.

The target in experiment [2] is Hexose transporter 1 (Plasmodium falciparum) (UniProt O97467). Briefly: ST_JUDE_LEISH: Cytotoxicity at 2uM final concentration against transgenic Leishmania Mexicana promastigotes LmPfHT that are glucose transport deficient and complemented with the Plasmodium falciparum hexose transporter. Activity is measured by DNA content using SYBR green in vitro.
Experiment [3] addresses Glucose transporter (Leishmania mexicana) (UniProt O61059). Kind of experiment: ST_JUDE_LEISH: Cytotoxicity at 2uM final concentration against transgenic Leishmania Mexicana promastigotes LmGT2 that are glucose transport deficient and complemented with the L. Mexicana glucose transporter 2. Activity is measured by DNA content using SYBR green in vitro.

Sequence of Solute carrier family 2, facilitated glucose transporter member 1 (Homo sapiens) (P11166 whole entry): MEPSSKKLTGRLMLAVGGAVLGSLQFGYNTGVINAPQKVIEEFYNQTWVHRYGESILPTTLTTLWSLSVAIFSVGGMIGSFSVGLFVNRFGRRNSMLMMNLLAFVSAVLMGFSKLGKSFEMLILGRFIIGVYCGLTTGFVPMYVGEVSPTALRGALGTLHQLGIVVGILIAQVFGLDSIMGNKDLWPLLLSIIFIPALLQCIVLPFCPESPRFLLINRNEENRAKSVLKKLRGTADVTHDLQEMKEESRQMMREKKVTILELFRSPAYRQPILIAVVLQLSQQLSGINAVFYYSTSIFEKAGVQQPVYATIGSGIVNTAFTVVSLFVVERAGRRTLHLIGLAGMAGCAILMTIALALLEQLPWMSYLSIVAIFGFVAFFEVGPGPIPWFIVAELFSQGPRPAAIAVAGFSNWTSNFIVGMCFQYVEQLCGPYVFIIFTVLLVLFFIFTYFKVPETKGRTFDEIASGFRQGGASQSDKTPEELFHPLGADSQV

Usually inhibition stands for the drop in the measured response relative to a control, in per cent. Take `Cc1cc(C(=O)Nc2nc(-c3ccccn3)nc3ccsc23)no1`: the figures for the inhibition in experiment [1], in experiment [2] and in experiment [3] were 75.8%, 75.1% and 68.5%, respectively.
`O=C(Nc1ccc(Cl)cc1)c1ccc(CN2CCCN(Cc3ccc(F)cc3)CC2)cc1`: the inhibition in experiment [1] came to 5.91%; in experiment [2], 1.23%; in experiment [3], 0.03%.
For the compound `Cc1ccc(-c2ccc3c(c2)C=C(C(=O)NC2CCN(CCNC(=O)c4cccs4)CC2)CCC3)cc1`, the inhibition in experiment [1] is 8.71%; in experiment [2] it was 2.81%; in experiment [3], 2.25%.
The corresponding values for `C[C@@H](CC1CCCCC1)OC(=O)N[C@H]1CCN(C#N)C1` are 12.8%, 8.07% and 7.29%.
The corresponding values for `CCCNCc1ccc(-c2ccc(CN(CCOC)C(=O)c3ccc([N+](=O)[O-])c(C)c3)cc2)nc1` are 3.77%, 1.8% and 1.19%.
The corresponding values for `Clc1cccc(Cl)c1CCNCC1CCN(CC2CCCCC2)CC1` are 5.48%, 5.47% and 6.54%.
For `O=C(COc1ccc(Cl)c(Cl)c1)NCCCCCN1CCCN(C(=O)Nc2cc(Cl)cc(Cl)c2)CC1`, the inhibition in experiment [1] is 5.88%; in experiment [2], -0.58%; in experiment [3], 6.4%.
The corresponding values for `Cc1nc(N)nc(N)c1-c1ccc2ccccc2c1` are -1.96%, -1.02% and -2.1%.
On to `Cc1cc(CN2CC[C@H](NC(=O)c3ccc(Cl)c(Cl)c3)C2)ccc1OC1CCN(C)C1` (stereo partly specified), for which the results for the inhibition in experiment [1], in experiment [2] and in experiment [3] were -0.24%, 0.72% and -0.09%, respectively.
For the compound `CCn1ncc2c(N3CCCC3=O)cc(C(=O)N[C@@H](Cc3ccccc3)[C@H](O)CNC(C)(C)c3cccc(C(F)(F)F)c3)cc21`, the results for the inhibition in experiment [1], in experiment [2] and in experiment [3] were -0.71%, 0.84% and 5.42%, respectively.
With `COc1ccccc1/C=C/C(=O)NCCC1CCN(CCCCCNC(=O)/C=C/c2ccc(Cl)c(Cl)c2)CC1`, the figures for the inhibition in experiment [1], in experiment [2] and in experiment [3] were 16.2%, 13% and 12.2%, respectively.
The matching figures for `COc1ccc(N2CCN(CCCOc3ccc(NC(=O)c4cc(Cl)cc(Cl)c4)cc3)CC2)c(OC)c1`: 6.5%, 5.97% and 6.22%.
The matching figures for `Cc1ccc(C(NC(=O)C2CCCCC2)c2ccc3cccnc3c2O)cc1` (stereo unspecified): 0.75%, 1.7% and 0.54%.
The corresponding values for `Cc1c(Cl)ccc2c(C(=O)Nc3ccncc3)cc(-c3cccnc3)nc12` are -4.52%, -2.06% and -2.1%.
Turning to `COc1ccc(Nc2nc(NC3CCN(C)CC3)cc(-c3ccc(OC)cc3)n2)cc1`, the figures for the inhibition in experiment [1], in experiment [2] and in experiment [3] were 2.07%, 2.61% and 2.87%, respectively.
The corresponding values for `CCOc1cc(C(=O)NC2CC(C)(C)NC(C)(C)C2)ccc1-c1nc2cc(Cl)ccc2[nH]1` are 1.25%, 1.71% and 1.1%.
The corresponding values for `O=C1COC2(CN1C1CCN(Cc3ccc(O)cc3Cl)C1)c1ccccc1-c1ccccc12` (stereo unspecified) are 2.42%, 2.74% and 1.29%.
The matching figures for `Brc1ccc(C=NNc2nc3ccccc3[nH]2)cc1`: 6.61%, 4.26% and 2.59%.
`CC(Cc1ccc(NC(=O)c2ccc(CNCCCCc3ccccc3)cc2)cc1)NCCc1cccc(Cl)c1` (stereo unspecified): the values for the inhibition in experiment [1], in experiment [2] and in experiment [3] were 106%, 102% and 105%, respectively.
The corresponding values for `O=S(=O)(NC1CCN(c2ccnc3cc(Cl)ccc23)C1)c1ccc(F)cc1` (stereo unspecified) are 0.47%, 1.68% and 1.83%.
The corresponding values for `CCOC(=O)C1=C(C)N=c2sc(=Cc3ccccc3O)c(=O)n2C1c1ccc(OC)c2ccccc12` (stereo unspecified) are -1.25%, -0.06% and -1.57%.
The matching figures for `COc1ccc2nc(-c3ccccc3)cc(NCCN(C)C)c2c1`: 8.41%, 9.21% and 4.86%.
Consider `CCc1ccc(OCc2ccccc2C(=O)Nc2ccc3nc(C)cc(N)c3c2)cc1`, for which the inhibition in experiment [1] stood at 2.1%; in experiment [2], 2.87%; in experiment [3] it was 1.97%.
With `CN1CCC(C(=O)N(Cc2ccc(-c3ccc(CNCCc4ccc(S(C)(=O)=O)cc4)cn3)cc2)Cc2ccc3c(c2)OCO3)CC1`, the inhibition in experiment [1] was 2.03%; in experiment [2], 0.87%; in experiment [3], 3.77%.
The corresponding values for `COC(=O)c1cccc(CNCc2cccc(-c3csc(-c4nc5ccccc5[nH]4)c3)c2)c1` are 9.3%, 8.51% and 6.38%.
The matching figures for `CNC(=O)c1cnc(Nc2ccc(OCC(O)CN(C)C)cc2)nc1Nc1cccc(OC)c1` (stereo unspecified): 3.9%, -2.08% and 4.47%.
As for `Cc1cccc2nc(-c3cccc(-c4ccc(NC(=O)Nc5ccc(Cl)cc5)cc4)c3)[nH]c12`, the inhibition was 4.43% in experiment [1], 5.13% in experiment [2] and -3.06% in experiment [3].
The corresponding values for `O=C(NCCN1Cc2ccccc2C1=O)c1ccc(Oc2ccc(C(=O)NCCN3Cc4ccccc4C3=O)cc2)cc1` are -0.35%, 0.02% and -0.4%.
Take `COc1cc(C=NN=c2cc(C)[nH]c3ccccc23)cc(OC)c1OC`: the results for the inhibition in experiment [1], in experiment [2] and in experiment [3] were 3.56%, 4.95% and 1.6%, respectively.
The matching figures for `COc1ccc(NC(=O)c2ccc(Br)c(C)c2)cc1N1CCN(CCCc2c[nH]c3ccccc23)CC1`: -0.69%, -0.68% and -0.4%.
The corresponding values for `COc1ccc(CNC(=O)c2cnc3c(O)cccc3c2Nc2cccc(NC(=O)c3ccc(Cl)c(Cl)c3)c2)cc1` are 74.7%, 78.8% and 76.6%.
Regarding `Cn1nc(-c2ccc(Cl)cc2)c2cc(C(=O)NCCN3CCOCC3)sc21`, the inhibition in experiment [1] is -0.16%; in experiment [2], 1.5%; in experiment [3], -0.52%.

The values are drawn from ChEMBL document CHEMBL3433997, “St. Jude Leishmania screening dataset” (2016).
